The values below come from PubChem BioAssay (NCI).

The panel holds about 83,000 compounds, 20% with a hit somewhere; the sample as a whole holds those more often.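 Step 1: grow cells in 96-well plates. Step 2: add test compound at a single concentration. Step 3: incubate 48 h. Step 4: record percent growth.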 A number with no mark means an inactive call. The source made the active and inactive calls. Rule for the calls: active = growth percent below 10; inactive = the rest.

Among the test systems are EKVX NSCLC; SN12C renal; UO-31 renal; TK-10 renal; ACHN renal; A498 renal; CCRF-CEM leukemia; MOLT-4 leukemia; SR leukemia; CAKI-1 renal.
What all share (experiment): NCI-60 one-dose screen, 48 h (100 = growth as untreated, 0 = no growth, -100 = all killed)
Holding throughout (conditions): 10 µM unless noted

For the molecule `COc1ccc(OC)c2c1[nH]c(=O)c1c3ccccc3cn21`, the growth with EKVX NSCLC was -43.4% (active); in the assay on SN12C renal it was -92.9% (active); with UO-31 renal it was -81.4% (active); in the assay with TK-10 renal, -83.4% (active); with ACHN renal, -84.6% (active); in the assay with A498 renal, 51.1%. Besides, the growth is -48.7% (active) in the assay with CCRF-CEM leukemia, -15.7% (active) with MOLT-4 leukemia and -6.08% (active) in the assay on SR leukemia.
As to `O=C1c2ccccc2C(=O)c2c1cccc2-n1nnc2ccccc21`, the growth with EKVX NSCLC is 112%; in the assay with SN12C renal it was 106%; with UO-31 renal, 76%; in the assay on ACHN renal it was 103%; with CAKI-1 renal, 105%; with A498 renal, 88.4%. The growth was 80.9% with CCRF-CEM leukemia, 96% in the assay on MOLT-4 leukemia and 104% in the assay on SR leukemia.
Turning to `COc1ccc2c(c1)C(=O)/C(=C/c1cccc(OCC(=O)c3ccccc3)c1)CC2`, the growth in the assay on EKVX NSCLC was 75.8%; in the assay on SN12C renal it was 114%; in the assay with UO-31 renal it was 9.87% (active); with TK-10 renal it was 107%; with ACHN renal, 94.4%; in the assay on CAKI-1 renal, 80.4%. Moreover, the growth in the assay with MOLT-4 leukemia is 52.7%; in the assay on SR leukemia it was 11.1%.
In the case of `CCOc1cccc(C2CC(=O)Nc3cc4c(cc32)OCO4)c1` (stereo unspecified), the growth is 83.8% in the assay with EKVX NSCLC; 104% with SN12C renal; 68.6% with UO-31 renal; 89.7% in the assay with ACHN renal; 64% with CAKI-1 renal; 66.5% with A498 renal. Further, the figures for the growth with CCRF-CEM leukemia, in the assay on MOLT-4 leukemia and with SR leukemia were 72.7%, 78.2% and 57.5%, respectively.
As for `CCCn1cnc2c1c(=O)n(CCCCC(C)=O)c(=O)n2C`, the growth in the assay on EKVX NSCLC was 108%; in the assay with SN12C renal, 124%; in the assay on UO-31 renal it was 80.9%; in the assay on TK-10 renal, 114%; in the assay with ACHN renal, 101%; with CAKI-1 renal, 103%. For the same molecule, the growth was 92% in the assay with MOLT-4 leukemia and 87.5% in the assay with SR leukemia.
As for `CC1=CSC2=NCCN12`, the growth in the assay on EKVX NSCLC was 103%; in the assay on SN12C renal, 99.5%; with UO-31 renal it was 77.6%; in the assay on ACHN renal, 110%; in the assay with CAKI-1 renal it was 93.5%; with A498 renal it was 118%. Also, the growth with CCRF-CEM leukemia is 93.6%; in the assay on MOLT-4 leukemia it was 102%; with SR leukemia, 93.1%.
With `O=C(Nc1ccccc1Cl)c1cnc2ccc(C3CCNCC3)cn12`, the growth in the assay with EKVX NSCLC is 38.5%; in the assay on SN12C renal it was 58.8%; in the assay with UO-31 renal it was -9.91% (active); in the assay with ACHN renal it was 12.7%; in the assay on CAKI-1 renal it was -40.1% (active); with A498 renal, 36.6%. Moreover, the growth with CCRF-CEM leukemia is 112%; with MOLT-4 leukemia it was 62.5%; in the assay with SR leukemia it was 93%.
`C=C(C)[C@H]1CC/C(C)=C/CC[C@]2(C)O[C@H]2CC/C(COC(C)=O)=C\C1=O`: the growth with EKVX NSCLC is 44.3%; with SN12C renal it was 104%; in the assay with UO-31 renal, 69.4%; with TK-10 renal, 117%; with ACHN renal it was 98.9%; in the assay with A498 renal, 91.1%. Also, the figures for the growth in the assay on MOLT-4 leukemia and in the assay with SR leukemia were 90.2% and 56.7%, respectively.
In the case of `O=[P@@]1(c2ccccc2)O[C@H](COCc2ccccc2)[C@@H](OCc2ccccc2)[C@H](OCc2ccccc2)[C@H]1NCc1ccccc1`, the growth with EKVX NSCLC was 17.6%; with SN12C renal, -39.4% (active); in the assay on UO-31 renal it was -7.83% (active); in the assay with TK-10 renal, 13.5%; in the assay on ACHN renal, 10%; with CCRF-CEM leukemia, 15.9%. The growth with MOLT-4 leukemia was 0.343% (active); in the assay with SR leukemia, -2.72% (active).
Take `CN1CCN(Cc2ccc(NC(=O)c3[nH]ncc3Nc3ccnc4ccnn34)cc2)CC1`: the growth in the assay with EKVX NSCLC is 100%; with SN12C renal, 35.1%; in the assay with UO-31 renal, 71.1%; with ACHN renal, 66.4%; in the assay with CAKI-1 renal it was 75.4%; in the assay with A498 renal, 74.4%. Besides, the values for the growth with CCRF-CEM leukemia, with MOLT-4 leukemia and in the assay on SR leukemia were 54.6%, 45.5% and 16%, respectively.
Regarding `CC1CC(C)/C(=N/NC(N)=O)C(C(O)CC2CCC(=O)NC2=O)C1` (stereo unspecified), the growth is 33.6% with EKVX NSCLC; 18.9% in the assay with SN12C renal; 15.9% in the assay with UO-31 renal; 53.9% with TK-10 renal; 35.5% in the assay with CAKI-1 renal; 71.1% in the assay with A498 renal. The growth with CCRF-CEM leukemia is 15.6%; in the assay on MOLT-4 leukemia it was 23%; in the assay with SR leukemia it was 48.5%.
Consider `CSc1ncc2ncn(C3OC(CO)C(O)C3O)c2n1` (stereo unspecified), for which the growth in the assay with EKVX NSCLC was 107%; in the assay on SN12C renal, 120%; with UO-31 renal, 111%; in the assay with TK-10 renal it was 122%; with ACHN renal, 105%; in the assay with A498 renal, 99.6%. Also, the growth was 99% in the assay with CCRF-CEM leukemia, 109% in the assay with MOLT-4 leukemia and 111% with SR leukemia.
Consider `CC/C(=C\c1ccc(N(C)C)cc1)c1ccncc1`, for which the growth is 63.5% with EKVX NSCLC; 52.6% in the assay with SN12C renal; 57.6% in the assay with UO-31 renal; 73.6% in the assay with TK-10 renal; 59.4% in the assay with ACHN renal; 43.4% with CAKI-1 renal. Also, the growth with MOLT-4 leukemia is 38.7%; in the assay on SR leukemia it was 22.8%.
Consider `ClC1=C(Cl)C(Cl)=C(Cl)C1=Cc1ccc(Cl)cc1`, for which the growth is -22.6% (active) with EKVX NSCLC; 47.2% with SN12C renal; -56.9% (active) in the assay on UO-31 renal; 8.54% (active) in the assay with TK-10 renal; 29% with ACHN renal; -63.5% (active) in the assay with CAKI-1 renal. Moreover, the figures for the growth in the assay on MOLT-4 leukemia and in the assay with SR leukemia were 0.492% (active) and -14.1% (active), respectively.
Turning to `O=C(Cc1ccccn1)C(F)(F)C(F)(F)C(F)(F)F`, the growth with EKVX NSCLC was 130%; in the assay on SN12C renal it was 95.2%; in the assay on UO-31 renal it was 91.6%; in the assay with TK-10 renal, 117%; in the assay on ACHN renal, 111%; with A498 renal, 126%. Besides, the growth with CCRF-CEM leukemia is 97.5%; in the assay with MOLT-4 leukemia, 97%; in the assay on SR leukemia, 97.9%.
For the molecule `C/C(=N/N=C(N)N)c1ccc(Cl)cc1`, the growth with EKVX NSCLC is 87.8%; with SN12C renal it was 90.8%; in the assay on UO-31 renal, 78.2%; with TK-10 renal it was 55.3%; with ACHN renal, 96.1%; in the assay with MOLT-4 leukemia it was 145%. Further, in the assay with SR leukemia, the growth is 83.3%.
